In all, about 4,100 compounds went through this assay and about 1,600 (39%) were called active. Inconclusive results (about 25%) are left out. Calls follow the shape of the dose curve; as a rule, active = well fitted inhibition curve with a large enough effect; inconclusive = small, poorly fitted or top-dose-only effect; inactive = no such curve, though single readings can be large or run the other way. The list shows a part of the results. Where a call stands in place of a potency, no number is given.
experiment: qHTS Validation assay for Inhibitors of Plasmodium falciparum Dd2 growth in vitro; also: nearly all actives have a fitted effect of over 70% in size; conditions: P. falciparum Dd2 in RBCs, SYBR Green growth, 72 h; series mostly up to 28.7 µM
Method in brief: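 P. falciparum Dd2-infected red blood cells (2.5% hematocrit, 0.3% parasitemia) grown 72 h at 37 °C under 5% O2 with compounds in a titration, 29 uM to 0.5 nM final. Growth read as SYBR Green-1 fluorescence after ~16 h lysis; artesunate 300 nM as positive control.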
Potency is read from the fitted curve at half-maximal effect.

Structure (SMILES) | Potency
O=C(Nc1nc(-c2ccccn2)cs1)c1ccc(F)c(S(=O)(=O)N2CCOCC2)c1 | 2110 nM (active)
Cc1ccsc1CN1CCC(C(=O)N2CCCCCCNC(=O)CC2)CC1 | inactive
CC(C)c1ccc(-c2noc(SCC(=O)N(C)c3ccc(F)cc3)n2)cc1 | 944 nM (active)
CC1CCCCN1c1ccc(N)cc1C(N)=O (stereo unspecified) | inactive
CCc1ccc2oc(-c3ccc(NC(=O)c4cc5ccccc5o4)cc3)nc2c1 | inactive
Cc1cc(F)ccc1NC(=O)Cn1c(=O)ccc2cc(S(=O)(=O)N3CCC(C)CC3)ccc21 | inactive
O=C(C1CCC1)N1CCCCCC1c1nnc(-c2ccccc2)o1 (stereo unspecified) | inactive
CCOc1ccc2c(c1)OC(c1ccc(C)cc1)(C(F)(F)F)NC2=O (stereo unspecified) | 2660 nM (active)
CC1CCN(c2nc3ccc(C(=O)O)cc3s2)CC1 | inactive
CCn1c(N2CCC(C)CC2)nc2c1c(=O)n(C)c(=O)n2C | 5960 nM (active)
OC(C[n+]1ccccc1)c1ccccc1 (stereo unspecified) | inactive
CCN1CCN(C(=O)c2ccc3c(c2)N(Cc2c(F)cccc2Cl)C(=O)c2ccccc2S3)CC1 | 8.4 nM (active)
COCc1noc(CC2CCOC3(CCN(C(=O)c4c[nH]c5ccccc45)CC3)C2)n1 (stereo unspecified) | inactive
COc1ccc(CN2CCCCCNC(=O)CC2c2ccccc2)cc1Cn1ccnc1 (stereo unspecified) | 9440 nM (active)
Cc1cccc(CN2CCCN(Cc3ccncc3)C(c3ccccc3)CC(=O)NCC2)c1 (stereo unspecified) | 4220 nM (active)
O=C(CSc1nc(-c2ccccc2)no1)N1CCN(c2ccc(F)cc2)CC1 | 4220 nM (active)
CC(C)Oc1ccc2c(c1)OC(c1ccccc1)(C(F)(F)F)NC2=O (stereo unspecified) | 2660 nM (active)
O=C(CCc1nc2cccnc2n1Cc1ccccc1)NCc1cccc(Cl)c1 | inactive
CCOC(=O)c1c(C)[nH]c2c1-c1ccccc1C(=O)C2=O | 2370 nM (active)
CC(C)c1ccc(-c2noc(SCC(=O)N3CCN(c4ccc(F)cc4)CC3)n2)cc1 | 668 nM (active)
NC(Cc1ccccc1)C(=O)N1CCC2(CC1)CN(C(=O)c1ccc(Cl)cc1)CCO2 (stereo unspecified) | 842 nM (active)
CCCNc1ccc(-c2nc(-c3ccncc3)no2)cc1[N+](=O)[O-] | inactive
CC1(CCCCN2CCOCC2)COc2ccc(C(=O)Nc3ccc4[nH]ccc4c3)cc2N1 (stereo unspecified) | inactive
COc1ccc(S(=O)(=O)N2CCCC(Cc3noc(-c4ccncc4)n3)C2)cc1 (stereo unspecified) | inactive
COc1ccccc1N1CCN(C(=O)CSc2nc(-c3ccc(C(C)C)cc3)no2)CC1 | 376 nM (active)
COc1cccc(NC(=O)c2ccc3c(c2)NC(C)(CCCCN2CCOCC2)CO3)c1 (stereo unspecified) | inactive

Reference: PubChem BioAssay AID1347416 (National Center for Advancing Translational Sciences (NCATS), 2020)
